Source: PubChem BioAssay (NCI)
Compounds without any hit were thinned out: in the full panel of roughly 79,000, 15% have a hit. Unmarked numbers belong to inactive results. Calls of active or inactive are those of the source. Rule as the data show it: active = growth inhibition above about 70%; inactive = the rest.

Legend:
[1] = NCI Yeast Anticancer Drug Screen. Data for the rad50 strain (AID 155);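 also: 0% = growth of vehicle-only cultures of the same strain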; settings: S. cerevisiae rad50 strain growth inhibition; at 50.0 µM; stronger effect = higher value
In short: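 A DNA repair-deficient yeast mutant serves as the test organism; compound-induced growth inhibition is calculated against vehicle-treated cells.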

[2] = NCI Yeast Anticancer Drug Screen. Data for the mec2-1 strain (AID 157); settings: S. cerevisiae mec2-1 strain, at 50.0 µM, stronger effect = higher value
In short: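 Readout is yeast growth inhibition, normalised to vehicle-treated controls, in the mec2-1 strain exposed to compound.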

[3] = NCI Yeast Anticancer Drug Screen. Data for the sgs1 mgt1 strain (AID 161);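 also: 0% = growth of cultures given vehicle only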; settings: S. cerevisiae sgs1 mgt1 strain, at 50.0 µM, stronger effect = higher value
In short: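 Percent growth inhibition was derived by comparing compound-exposed mutant yeast with vehicle-exposed cultures. The strain carries alterations in DNA damage repair.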

[4] = NCI Yeast Anticancer Drug Screen. Data for the cln2 rad14 strain (AID 165);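 also: 0% = growth equal to vehicle treated cultures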; settings: S. cerevisiae cln2 rad14 strain, at 50.0 µM, stronger effect = higher value
In short: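 Relative to vehicle controls, growth inhibition of compound-treated cln2 rad14 yeast was recorded.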

[5] = NCI Yeast Anticancer Drug Screen. Data for the bub3 strain (AID 167); settings: S. cerevisiae bub3 mutant strain, at 50.0 µM, stronger effect = higher value
In short: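 Inhibition values come from growth of compound-treated mutant yeast normalised to vehicle-treated controls.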

[6] = NCI Yeast Anticancer Drug Screen. Data for the mlh1 rad18 strain (AID 175); settings: S. cerevisiae mlh1 rad18 strain growth inhibition; at 50.0 µM; stronger effect = higher value
In short: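 Test agents were incubated with a yeast strain of defined genotype (DNA damage repair defect). Inhibition of growth was derived by comparison with vehicle-exposed cultures.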

SMILES | growth inhibition [1] | growth inhibition [2] | growth inhibition [3] | growth inhibition [4] [%] | growth inhibition [5] | growth inhibition [6]
CC(Cc1ccco1)C(=O)O (stereo not drawn) | 9.2% | 15.4% | -0.3% | -14 | 1.9% | -11.2%
CN(C)C1=NC(NCc2ccccc2)(N(C)C)OC(N(C)C)=N1 (stereo not drawn) | 1.95% | 4.9% | 0.55% | 8.7 | 13.7% | 15.5%
CC(C)([NH-])C[NH-].[Cl][Pt+2][Cl] | -17.1% | -18.8% | -24.5% | -23.4 | -3.8% | 5.1%
COc1ccc(-c2oc3cc(OC)ccc3c(=O)c2O)cc1 | 22.5% | 25.4% | 8.1% | -3.5 | -5.1% | 8.25%
CCCCCCCNC(=O)C(Cl)Cl | 7.85% | -16.8% | -6.65% | -2.55 | 39.8% | 7.4%
CC1=CC(=O)C(=Ic2ccccc2)C(=O)O1 | 11.2% | -8.25% | 4.6% | 9.65 | -3.85% | 14.6%
O=C(O)CCc1nc2ccccc2[nH]1 | -9.3% | -4.9% | -23.8% | 39.1 | -43.9% | -1%
CC(=O)c1c(-c2ccc(Cl)cc2)c(-c2ccc(Cl)cc2)nn(CCN)c1=O | 38.1% | 15.2% | 29.2% | 24.6 | 42.7% | 93% (active)
COC(=O)N/N=C/c1cccc(C)n1 | -5.55% | 2.05% | -4.55% | 0.7 | -5.25% | -11.6%
CCOC(=O)C(=NNc1cc(OC)c(Cl)cc1OC)C(=O)OCC | 8.25% | -9.95% | -7.4% | -25.4 | 1.7% | 6.05%
COCCCC(O)CNC(C)C (stereo not drawn) | -11.2% | 7.1% | -16.4% | -18.2 | 0.95% | -5.95%
O=C(CN1CCCC1)Nc1ccc2c(c1)C1Oc3ccccc3CC1CO2 (stereo not drawn) | 7.65% | 4.2% | 5.55% | 11.6 | -12.7% | 30.6%
COc1cc(/C=C\c2ccc(SC)cc2)cc(OC)c1OC | 26.4% | 20.6% | 28.9% | 15.3 | 16.8% | -57.9%
CC(C)Nc1ncnc2c1cnn2-c1ccccc1 | -5.9% | -17.1% | 0.65% | -57.7 | 13.5% | -11.3%
CC#CCN(C(C)C)C(C)C | 15.4% | 8.3% | -11.4% | -34.5 | -21.5% | -27.1%
CC(=O)[C@H]1CC[C@H]2[C@@H]3CC=C4C=CCC[C@]4(C)[C@H]3CC[C@]12C | -6.3% | 1% | -3.55% | -58.5 | 8.4% | 6.7%
C=CCc1ccc(O)c(OC)c1 | 36% | -3.25% | -10.4% | 9.7 | 26.4% | 25%
Cc1cc(C(c2ccc(Nc3ccccc3)cc2)c2ccc(Nc3ccccc3)cc2)ccc1Nc1ccccc1 | 2.35% | -4.65% | 7.5% | -7.05 | 5.5% | -19.1%
CCOC(=O)C(O)(NC(C)=O)C(F)(F)F (stereo not drawn) | 27.9% | -3.9% | -0.8% | 17.4 | 0.2% | -47.4%

SMILES | growth inhibition [1] | growth inhibition [2] | growth inhibition [3] | growth inhibition [4] [%] | growth inhibition [5] | growth inhibition [6]
Cc1cccc(SC(=O)Nc2cc([N+](=O)[O-])ccc2Cl)c1 | 6.9% | 4.4% | 11.6% | 10.6 | 17.6% | 20.5%
Cc1cc(Br)c(NC(=S)SCc2ccc(Cl)cc2)cc1C | 88.2% (active) | 80% (active) | 82.6% (active) | 63.5 | 80% (active) | 95.8% (active)
NC(=O)c1ccc(S(=O)(=NS(=O)(=O)c2ccccc2)c2ccc(C(N)=O)cc2)cc1 | 4.2% | -8.4% | -11.8% | -62.8 | -25.6% | -1.6%
COc1ccc(/C=C/C(=O)N(C)C)cc1 | 3.1% | 5.65% | -0.15% | 12.4 | -2.5% | -3.05%
c1ccc(C[P+]2(c3ccccc3)c3ccccc3-c3ccccc32)cc1 | -25.9% | -8% | -11.2% | 4.15 | -6.6% | -38.2%
COc1ccc(C2=C(N)c3c(Cl)cccc3C2=O)cc1 | 6.35% | 3.4% | 30.2% | 14.8 | 21.5% | -58.2%
O=C1c2ccccc2C(=O)N1Nc1ccccc1 | 6.6% | 3.2% | 7.45% | -8.1 | 3.1% | 16.5%
CC1(C)C(=O)NC(=O)N1CO | 27.1% | 2.4% | -5.45% | 19.9 | 14.9% | 20%
NC(=O)N/N=C1\CCn2cccc21 | -10.8% | 1% | -3.25% | -2.2 | 1.1% | -5.1%
O=C(O)c1[nH]c(=O)[nH]c(=O)c1CN1CCCCC1 | -39.8% | -21.6% | -15.1% | -29.9 | -23.4% | -0.75%
Cn1c2ccccc2c(=O)c2c(O)cc3c(c21)C=CC1(CCCCC1)O3 | -4.75% | 11.4% | -2.25% | 19.1 | -5.65% | 25.1%
CC(C)(Oc1ccc2c(=O)cc(-c3ccccc3)oc2c1)C(=O)Nc1c(Cl)cccc1Cl | 7.95% | -18.8% | 10.2% | -59 | 9.75% | -14.8%
S=c1nc[nH][nH]1 | 21.5% | -3.7% | 15.6% | -8.65 | 1.4% | 21.6%
CC1(C)C(=O)OC(n2ccc(=O)[nH]c2=O)C1=O (stereo not drawn) | 7.15% | -11.2% | -7.75% | -43.9 | -10.8% | 12.7%
CCN(CC)CCOCCN(CC)CC | 4.15% | -2.2% | -5.25% | -44.8 | 0.1% | 9.55%
CC1CN(C(=O)/C=C/C(=O)OC2CCCCC2)C(C)CN1C(=O)/C=C/C(=O)OC1CCCCC1 (stereo not drawn) | 0.2% | -3.15% | -7.9% | 1.7 | -4.45% | -27.2%
O=C(CCl)OCc1ccc(Cl)cc1 | 4.5% | 2.55% | -3.75% | -27.8 | 1.25% | -9.45%
CCCCCCCCCCCCCCCCOCC(O)CO (stereo not drawn) | -8.55% | -29.2% | 1.25% | -5.65 | -17.1% | -56.9%
Nc1ccc(/C=C\C(=O)c2ccccc2)cc1 | 16.4% | 1.05% | 12.1% | 12.6 | 4.25% | 17.4%
